# Bioassay records (PubChem)
# The entries come from a sample that favours hits as a whole.
# nsP2pro inh: inhibitors of chikungunya virus nsP2 protease; FRET peptide cleavage, nsP2pro, fluorescence 1 h; Potency, µM (titrated, usually from 24.9 µM), most hits filed as inhibitors; 31,000 tested, 1.1% active; further: nearly all actives have a fitted effect of over 60% in size
#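 FRET cleavage of 2.5 uM peptide 2 by 150 nM CHIKV protease domain at pH 8.0 (Tris, Tween 20). Compounds at 7 concentrations (up to 25 uM) preincubated 15 min. Fluorescence read after 1 h at room temperature.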
# nsP2 cell sec: inhibits CHIKV nsP2 protease in cells; 450 tested, 10% active; shares compounds with nsP2pro inh; cell-based CHIKV nsP2 protease reporter assay; Potency, µM (doses to about 51.1 µM), most hits filed as inhibitors; further: nearly all actives have a fitted effect of over 70% in size
# CHIKV NSP2 FL: full-length CHIKV NSP2 protease inhibition, selectivity; Full-length CHIKV NSP2 protease enzymatic counterscreen; Potency, µM (series often up to 50.7 µM), most hits filed as inhibitors; 410 tested, 39% active; AID 1964101; shares compounds with nsP2pro inh; further: nearly all actives have a fitted effect of over 65% in size
# Furin counterscr: human furin inhibition, counterscreen for nsP2pro inhibitors. shares compounds with nsP2pro inh. Recombinant human furin enzymatic counterscreen, fluorogenic substrate. Potency, µM (titrated, usually from 50.6 µM), hits mostly inhibitors. 410 tested, 6% active. AID 1964102
# NS23 peptide cs: selectivity test for CHIKV nsP2 protease inhibitors: endogenous NS2/3 peptide; Purified CHIKV nsP2 protease, endogenous NS2/3 peptide cleavage; Potency, µM (doses to about 51 µM), hits mostly inhibitors; shares compounds with nsP2pro inh; AID 1964103; 410 tested, 34% active; further: nearly all actives have a fitted effect of over 55% in size
# Papain counter: papain protease inhibition, counterscreen for nsP2pro inhibitors | 410 tested, 5% active | Potency, µM (highest dose often 51 µM), hits mostly inhibitors | purified papain protease activity, enzymatic inhibition | shares compounds with nsP2pro inh | AID 1964104
# nsP2pro confirm: confirmation of CHIKV nsP2 protease inhibitors | 410 tested, 43% active | CHIKV nsP2 protease enzymatic activity, qHTS | shares compounds with nsP2pro inh | Potency, µM (top dose mostly 25.5 µM), hits mostly inhibitors; further: nearly all actives have a fitted effect of over 75% in size
# HCV NS3 counter: inhibits HCV NS3/4A protease in an nsP2pro selectivity counterscreen. shares compounds with nsP2pro inh. HCV NS3/4A protease biochemical counterscreen. Potency, µM (highest dose often 50.9 µM), actives largely listed as inhibitors. 410 tested, 20% active; further: nearly all actives have a fitted effect of over 55% in size
# Hits are given with their value; . = inactive; ? = inconclusive. The call rests on the fitted dose curve.
SMILES,nsP2pro inh,others
O=C(OC[C@H]1O[C@@H](OC(=O)c2cc(O)c(O)c(O)c2)[C@H](O)[C@@H](OC(=O)c2cc(O)c(O)c(O)c2)[C@@H]1O)c1cc(O)c(O)c(O)c1,.,
c1ccc(-c2[nH]nc3ncc(-c4cn[nH]c4)nc23)cc1,.,
C=C(C(=O)O[C@H]1C/C(C)=C/CC/C(CO)=C/[C@H]2OC(=O)C(=C)[C@H]12)C(O)CO (stereo partly drawn),5.44µM,nsP2 cell sec=?;CHIKV NSP2 FL=10.1µM;Furin counterscr=.;NS23 peptide cs=?;Papain counter=.;nsP2pro confirm=4.4µM;HCV NS3 counter=.
COc1ccc(CCNC(=O)c2cc3sccc3n2Cc2ccc(F)cc2)cc1OC,.,
COc1ccc(-c2ccc(CNc3ccc(N4CCN(C(=O)OC(C)(C)C)CC4)cc3)o2)cc1,.,
O=S(=O)(c1cccnc1)N1CCC(N(Cc2cccnc2)C2CCOCC2)CC1,.,
CC(C)n1nccc1S(=O)(=O)N[C@@H]1[C@@H](Cc2ccccc2)[C@H]2OCC[C@@H]12,.,
CS(=O)(=O)Nc1ccc(OCC(=O)N2CCN(c3ccc(F)cc3)CC2)nc1,.,
CS(=O)(=O)c1cccc(CNc2nc(Nc3ccc4c(c3)CCC(=O)N4)ncc2C(F)(F)F)c1,.,
COc1ccc(-n2ncc3c2CCCC3NC(=O)c2cnc(C)cn2)cc1 (stereo not drawn),.,
Cc1cc(OCC(=O)N2CCN(CCc3ccncc3)CC2)ccc1Cl,.,
CNc1nc2c(s1)C(c1ccccc1F)CC(=O)N2 (stereo not drawn),1.58µM,nsP2 cell sec=.;CHIKV NSP2 FL=3.26µM;Furin counterscr=.;NS23 peptide cs=4.61µM;Papain counter=.;nsP2pro confirm=2.83µM;HCV NS3 counter=?
O=C(NC1CCCc2c1cnn2-c1ccc(F)cc1F)c1ccc(C(=O)c2ccccc2)cc1 (stereo not drawn),.,
CC1CCN(c2ccc(NC(=O)c3cccc(Cl)c3)cc2C(=O)O)CC1,4.47µM,nsP2 cell sec=?;CHIKV NSP2 FL=.;Furin counterscr=?;NS23 peptide cs=0.461µM;Papain counter=.;nsP2pro confirm=7.11µM;HCV NS3 counter=3.26µM
CCOC(=O)[C@H](Cc1ccc(F)cc1)NC(=O)[C@@H](N)Cc1ccc(N(CCCl)CCCl)cc1,.,
